Experimental data from PubChem BioAssay AID602179 (National Center for Advancing Translational Sciences (NCATS), 2012).
The campaign covered roughly 390,000 compounds. About 360 (0.092%) were called active. The sample as a whole holds a higher share of actives than the screen did. Values without a mark were called inactive. Calls come from the whole dose curve; as a rule, active = well fitted inhibition curve with a large enough effect; inconclusive = small, poorly fitted or top-dose-only effect; inactive = no such curve, though single readings can be large or run the other way.

biological target: Isocitrate dehydrogenase [NADP] cytoplasmic (Homo sapiens) (UniProt O75874); test: qHTS for Inhibitors of mutant isocitrate dehydrogenase 1 (IDH1): qHTS; details: IDH1-R132H enzyme, NADPH consumption, diaphorase/resazurin fluorescence; series mostly up to 76.6 µM; activity change, negative = inhibition: at the top concentration; note: nearly all actives have a fitted effect of over 65% in size
Sequence (O75874 whole entry R132H, stated change not applied, canonical isoform): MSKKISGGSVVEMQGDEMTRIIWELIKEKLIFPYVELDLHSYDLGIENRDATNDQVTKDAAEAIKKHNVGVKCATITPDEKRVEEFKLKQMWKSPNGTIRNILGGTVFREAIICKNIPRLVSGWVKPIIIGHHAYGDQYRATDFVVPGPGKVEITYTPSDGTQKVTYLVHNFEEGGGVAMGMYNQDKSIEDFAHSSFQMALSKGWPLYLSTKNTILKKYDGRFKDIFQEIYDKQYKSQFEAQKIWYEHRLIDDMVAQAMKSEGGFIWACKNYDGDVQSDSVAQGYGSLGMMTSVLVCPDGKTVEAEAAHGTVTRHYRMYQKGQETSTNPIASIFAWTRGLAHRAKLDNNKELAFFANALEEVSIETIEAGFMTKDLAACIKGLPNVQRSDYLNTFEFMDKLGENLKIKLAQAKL
Text: Unbiased genomic sequencing for 22 glioma genomes found recurrent mutation of isocitrate dehydrogenase 1 (IDH1) on chromosome 2q33-a gene encoding the cytosolic isoform of IIDH1associated with the tricarboxylic acid cycle (TCA) that catalyzes the oxidative decarboxylation of isocitrate, yielding alpha-ketoglutarate and CO2 via NADP+ to NADPH conversion. Subsequent studies confirmed the recurrent IDH mutations in up to 70% of secondary gliomas and in 10% of AML cases. […] This in effect defines IDH1 as an oncogene, and provides an extraordinary opportunity to discover chemical probes against mutant IDH1 that may translate into much needed new therapies for glioma and AML patients. […] NIH Chemical Genomics Center [NCGC] NIH Molecular Libraries Probe Centers Network [MLPCN] MLPCN Grant: DA032129 Assay Submitter (PI): Lenny Dang, Agios Pharmaceuticals
IDH1-R132H (0.5 ug/mL) was dispensed into black, solid-bottom 1536-well plates at 3 uL/well in 20 mM Tris-HCl (pH 7.5), 150 mM NaCl, 10 mM MgCl2, 4 mM beta-ME, and 0.05% protease-free BSA. Then, 23 nL of compounds or DMSO were delivered to each well using a pin tool. A pre-read was run on the Viewlux to identify fluorescent compounds (540 nm excitation filter, 598 nm emission filter, bodipy mirror and 2 second exposure). After 30 minutes of incubation with compound, 3 uL of substrate mix were dispensed (0.016 mM NADPH, 2 mM alpha-KG, 20 mM Tris-HCl (pH 7.5), 150 mM NaCl, 10 mM MgCl2, and 0.05% protease-free BSA). Plates were spun for 1 min at 1000xg and incubated at room temperature for 80 min. Then 1.5 uL of each detection reagent component for the coupling system were added (0.12 mg/mL diaphorase and 0.072 mM resazurin, each in 20 mM Tris-HCl (pH 7.5), 150 mM NaCl, 10 mM MgCl2, and 0.05% protease-free BSA ) The protein, substrate and two detection components were maintained at 4 °C throughout the screen. Additionally, the substrate and resazurin reagents were protected from light. The plates were measured on an Envision plate reader for fluorescence signal using a 540 nm excitation filter and 590 nm emission filter with 10 flashes. 1x and 0x (no-enzyme) IDH1-R132H enzyme control were used to normalize %Activity of identified inhibitors; 0x enzyme values corresponded to 100% Activity (full inhibition), while 1x IDH1-R132H enzyme values were used to normalize 0%Activity (no inhibition). Concentration-response curves were fitted to the signals arising from the resulting fluorescence. The concentration-effect curves were then classified based on curve quality (r2), response magnitude and degree of measured activity, and compounds were subsequently categorized based on their curve class. […] Keywords: isocitrate dehydrogenase, IDH1, IDH1-R132H, MLSMR, MLPCN, NIH Roadmap, qHTS, NCGC
% is set by controls: 0 for no effect and ±100 for the full control effect; potency is the fitted concentration of half-maximal effect.

| Structure (SMILES) | activity change, negative = inhibition [%] | Potency |
| --- | --- | --- |
| CCOc1ccc(CNC(=O)Cn2cc3c(n2)-c2c(oc(C(=O)N4CCCC4)c2C)CC3)cc1 | -2.43 | – |
| Cc1ccc(-c2cc(-c3coc4ccccc4c3=O)c3c(n2)-c2cc(Cl)ccc2OC3)cc1 | -15 | – |
| Cc1ccc(CCNC(=O)c2ccc(CNS(=O)(=O)c3ccc(C)cc3)cc2)cc1 | 11.2 | – |
| CCNS(=O)(=O)c1ccc(NC(=O)CSc2nc(-c3ccco3)cc(C(F)(F)F)n2)cc1 | -11.6 | – |
| O=C(Cn1c(=O)nc(-c2ccccc2)c2cc(Cl)ccc21)NCc1ccc(Cl)cc1 | -8.72 | – |
| COc1ccc(OC)c(NC(=O)CSC2=Nc3ccccc3C3=NC(CC(=O)NCCc4ccccc4)C(=O)N23)c1 (stereo not drawn) | -6.25 | – |
| CCOc1ccc(-c2n[nH]c3c2C(c2ccccc2OC)N(c2ccc(Br)cc2)C3=O)cc1 (stereo not drawn) | -10.1 | – |
| O=C(CCc1ccccc1)NCc1ccc2c(c1)CCN2C(=O)c1ccccc1 | -11.1 | – |
| COCCNC(=O)c1ccc2c(c1)N(Cc1cccc(Cl)c1)C(=O)c1ccccc1S2(=O)=O | -14.2 | – |
| O=c1c(=O)n(Cc2c(F)cccc2Cl)ccn1Cc1ccccc1 | -0.719 | – |
| N#Cc1ccc(-c2cccs2)nc1SCc1ccc(Br)cc1 | -10.1 | – |
| CCCc1nn2c(=O)cc(COC(=O)c3ccc(NC(=O)C(C)Oc4ccccc4)cc3)nc2s1 (stereo not drawn) | -1.97 | – |
| CCCCn1c(CNC(=O)C23CC4CC(CC(C4)C2)C3)nnc1SCC(=O)Nc1ccc(C)cc1 | -2.28 | – |
| COc1ccc(S(=O)(=O)c2c(Nc3ccc(C)cc3)sc(C(=O)c3ccc(C)cc3)c2N)cc1 | -3.17 | – |
| COc1ccc2c(C)c(CCC(=O)NCc3ccc(OC)c(OC)c3)c(=O)oc2c1 | 9.73 | – |
| COc1ccc(CN2C(=O)CC(Cc3ccc(C)cc3)C2=O)cc1OC (stereo not drawn) | 0.852 | – |
| COC(=O)c1cc(NC(=O)c2cnc(SC)nc2-c2ccccc2)cc(C(=O)OC)c1 | 1.46 | – |
| CN(Cc1ccccc1)S(=O)(=O)c1ccc(F)c(C(=O)Nc2cccc(Cl)c2Cl)c1 | 0 | – |
| CCOc1ccc2nc(N3CCC(C(=O)Nc4cc(C)ccc4C)CC3)sc2c1 | -5.67 | – |
| COc1ccc(/C=C/c2nc(C#N)c(NCc3ccc(F)cc3)o2)cc1OC | 4.01 | – |

| Structure (SMILES) | activity change, negative = inhibition [%] | Potency |
| --- | --- | --- |
| Cc1ccc(N2CC(C(=O)Nc3ccc(N(C)C)cc3)CC2=O)cc1Cl (stereo not drawn) | -6.08 | – |
| Cc1ccccc1Nc1nn2c(=O)c3ccc(C(=O)NCCc4ccc(Cl)cc4)cc3nc2s1 | 2.65 | – |
| CCN(CCCNC(=O)c1cc2cc3cc(OC)ccc3nc2s1)c1ccccc1 | 3.91 | – |
| Cc1nc2ccn(Cc3cccs3)c(=O)c2cc1C(=O)NCc1ccc(Cl)cc1 | -1.97 | – |
| COc1ccc(Cl)cc1N(C)C(=O)c1cc2c(=O)oc3ccc(C)cc3c2s1 | 9.62 | – |
| CCCCOc1ccc(CN2C(=O)C(=O)c3cc(Br)cc(C)c32)cc1OC | – | 28.2 µM (active) |
| CCCn1c(NCc2ccccc2F)nc2ccccc21 | 17.3 | – |
| CCOc1ccc(Nc2nc3c(S(=O)(=O)c4cccc(Cl)c4)nnn3c3ccsc23)cc1 | 11.3 | – |
| CCOc1cc(C2C(C(=O)OC)=C(C)NC3=C2C(=O)c2ccccc23)ccc1O (stereo not drawn) | 3.72 | – |
| CCOc1ccc(N(CC)S(=O)(=O)N2CCCC(C(=O)NCc3ccc(SC)cc3)C2)cc1 (stereo not drawn) | -6.03 | – |
| COc1ccc(Cl)cc1NC(=O)CSc1nc2ccccc2c2nc(-c3ccccc3)nn12 | 11.3 | – |
| Cc1c(Cl)cccc1-c1ccc(CNCCCSc2nnnn2C)o1 | 0 | – |
| CCCNc1ncnc2c1c(-c1ccccc1)cn2-c1ccc(OCC)cc1 | – | 28.2 µM (active) |
| CN(CC(=O)Nc1cccc(C(F)(F)F)c1)S(=O)(=O)c1cccs1 | 2.99 | – |
| O=C1Cc2cc(S(=O)(=O)Nc3ccc(OC(F)(F)F)cc3)cc3c2N1CCC3 | 9.9 | – |
| O=C(CSc1oc(-c2ccco2)nc1S(=O)(=O)c1ccccc1)c1ccc(Cl)cc1 | 8.02 | – |
| Cc1ccc2nc(/C(C#N)=C/c3ccc(-c4ccc(C(=O)OC(C)C)cc4)o3)[nH]c2c1 | -13 | – |
| NC(=O)CSc1nc2c(oc3ccccc32)c(=O)n1Cc1ccccc1 | 14.4 | – |
| Cn1c(=O)nc2n(-c3ccc(Br)cc3)c3cccc(Cl)c3cc-2c1=O | -1.36 | – |
| COc1ccc(-c2nnc(SCC(=O)Nc3ccccc3C)o2)cc1OC | -3.15 | – |

| Structure (SMILES) | activity change, negative = inhibition [%] | Potency |
| --- | --- | --- |
| Cc1nc2sc(C)c(C)n2c(=O)c1S(=O)(=O)NCCc1ccc(Cl)cc1 | 6.87 | – |
| CCC(=O)Nc1cccc(C(=O)OCc2cc(=O)n3nc(CC)sc3n2)c1 | -9.41 | – |
| CCOc1ccc(S(=O)(=O)N(CC(=O)NCCSCc2ccc(C)cc2)c2ccccc2)cc1 | 8.13 | – |
| CCN(CCCCOC(=O)c1ccc(OC)c(OC)c1)C(C)Cc1ccc(OC)cc1 (stereo not drawn) | 1.03 | – |
| Cc1ccc(C(=O)Nc2ccc(C(=O)O)cc2)cc1S(=O)(=O)Nc1ccccc1 | 8.34 | – |
| Cc1ccc(OCC(=O)OCc2cc(=O)n3nc(C4CC4)sc3n2)cc1C | 1.02 | – |
| COc1ccc(CCNC(=O)CCc2c(C)nc3c(c(C)nn3-c3ccc(C)c(C)c3)c2C)c(OC)c1OC | -2.76 | – |
| CCOC(=O)c1cccc(NC(=O)Cn2cnc3nc4c(cc3c2=O)CCCC4)c1 | -4.55 | – |
| Cc1ccc(C)c(NC(=O)C2CCCN(S(=O)(=O)c3cn(C)cn3)C2)c1 (stereo not drawn) | -0.0051 | – |
| O=C(NCC(c1cccnc1)N1CCc2ccccc21)c1cccc(C(F)(F)F)c1 (stereo not drawn) | -1.72 | – |
| COc1ccc(-c2nc(CN3CCC(C(=O)NCCN(CC(C)C)CC(C)C)CC3)c(C)o2)cc1OC | -5.21 | – |
| COc1cccc(CNC(=O)C(NS(=O)(=O)c2ccc3nc(C)sc3c2)C(C)C)c1 (stereo not drawn) | 2.39 | – |
| O=C(COc1ccccc1Cl)Nc1ccc2nc(SCC(=O)N3CCCC3)sc2c1 | -3.02 | – |
| COc1cc2ccccc2cc1C(=O)Nc1cccc(-c2nc3ccccc3o2)c1 | -0.407 | – |
| COc1ccc(-c2onc(C)c2C)cc1S(=O)(=O)NCC1CCN(Cc2cccc(F)c2)CC1 | 1.7 | – |
| Cn1ccc2cc(S(=O)(=O)N3CCCC(C(=O)NCc4ccccc4F)C3)ccc21 (stereo not drawn) | -13.5 | – |
| COc1ccc(-c2nc(Cn3c(=O)cc(C)c4c(C)nn(-c5ccccc5)c43)c(C)o2)cc1OC | 14.5 | – |
| O=C(CN1c2ccccc2S(=O)(=O)c2ccccc21)Nc1cccc(C(F)(F)F)c1 | -11.9 | – |
